In PubChem BioAssay (NCI):
Values joined by “and” are separate entries in the source; they are usually repeats but may differ in a detail not shown here. Identical values can stand only once. Compounds without any hit were thinned out: in the full panel of roughly 79,000, 15% have a hit. Unmarked numbers belong to inactive results. Active and inactive are the calls of the source. Rule as the data show it: active = growth inhibition above about 70%; inactive = the rest.

Tests used:
[1] = NCI Yeast Anticancer Drug Screen. Data for the rad50 strain (AID 155);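 also: 0% = growth of vehicle-only cultures of the same strain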; settings: S. cerevisiae rad50 strain growth inhibition; at 50.0 µM; hits give high values
In short: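 Growth of the mutant yeast was measured after compound exposure and referenced to vehicle-treated cultures.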

[2] = NCI Yeast Anticancer Drug Screen. Data for the mec2-1 strain (AID 157); settings: S. cerevisiae mec2-1 strain, at 50.0 µM, hits give high values
In short: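 Readout is yeast growth inhibition, normalised to vehicle-treated controls, in the mec2-1 strain exposed to compound.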

[3] = NCI Yeast Anticancer Drug Screen. Data for the sgs1 mgt1 strain (AID 161);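 also: 0% = growth of cultures given vehicle only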; settings: S. cerevisiae sgs1 mgt1 strain, at 50.0 µM, hits give high values
In short: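 Percent growth inhibition was derived by comparing compound-exposed mutant yeast with vehicle-exposed cultures. The strain carries alterations in DNA damage repair.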

[4] = NCI Yeast Anticancer Drug Screen. Data for the cln2 rad14 strain (AID 165);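 also: 0% = growth equal to vehicle treated cultures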; settings: S. cerevisiae cln2 rad14 strain, at 50.0 µM, hits give high values
In short: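 Relative to vehicle controls, growth inhibition of compound-treated cln2 rad14 yeast was recorded.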

[5] = NCI Yeast Anticancer Drug Screen. Data for the bub3 strain (AID 167); settings: S. cerevisiae bub3 mutant strain, at 50.0 µM, hits give high values
In short: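 Whole-cell yeast assay. The mutant strain was incubated with compounds, and growth inhibition was determined by comparison with vehicle-treated cells.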

[6] = NCI Yeast Anticancer Drug Screen. Data for the mlh1 rad18 strain (AID 175); settings: S. cerevisiae mlh1 rad18 strain growth inhibition; at 50.0 µM; hits give high values
In short: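 Test agents were incubated with a yeast strain of defined genotype (DNA damage repair defect). Inhibition of growth was derived by comparison with vehicle-exposed cultures.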

Structure (SMILES)	growth inhibition [1]	growth inhibition [2]	growth inhibition [3]	growth inhibition [4]	growth inhibition [5]	growth inhibition [6]
O=C(CC(=O)C(F)(F)C(F)(F)C(F)(F)F)c1ccco1.[Ni]	17.2%	3.8%	27.9%	-9.9%	2%	34.6%
CC(C)[CH2][Sn]([CH2]C(C)C)([CH2]C(C)C)[C](C)(C)C	99.3% (active)	99.7% (active)	99.5% (active)	99.2% (active)	99.4% (active)	99.5% (active)
COC(=O)C1=C(C)N2[C@H](C(=O)O)CO[C@@]2(C)[C@H](C(=O)OC)[C@H]1c1cccc([N+](=O)[O-])c1	26.6%	-8.35%	21.4%	4.25%	25.6%	22.7%
CC([NH-])C[NH-].CC([NH-])C[NH-].[Co].[NH2-].[NH2-] (stereo not given)	-10%	-6.5%	6.15%	-41.2%	35.2%	18.4%
N.N.N.N.N#N.N#N.[Cl-].[Os+6]	-25.4%	-24.1%	-34.6%	-7.95%	-35.4%	-39%
CC1c2[nH]c3ccccc3c2CCN1C (stereo not given)	4.2%	-21.7%	7.8%	13.5%	-6.95%	12.3%
CC(C)OP(=S)(OC(C)C)SSSP(=S)(OC(C)C)OC(C)C	14.2%	3.75%	1.95%	-3.1%	12.7%	6.25%
c1ccc(C2(N3CCC4(CC3)OCCO4)CCCCC2)cc1	13%	-2.9%	9.2%	-17.6%	1.35%	6.35%
O=C(C1C(c2ccccc2)N1C1CCCCC1)C1C(c2ccccc2)N1C1CCCCC1 (stereo not given)	6%	17.9%	10.6%	-5.1%	-10.5%	8.7%
O=C1C2C(C(=O)N1c1ccc(Cl)c(Cl)c1)C1(Cl)C(Cl)=C(Cl)C2(Cl)C1(Cl)Cl (stereo not given)	91.8% (active)	95.2% (active)	96.1% (active)	86.5% (active)	94.1% (active)	95.7% (active)
CN1CNC2C(=O)CCC2c2ccccc21 (stereo not given)	-12.2%	-39.8%	-21.3%	-7.4%	-28.9%	-9.1%
O=[P+](O)c1ccccc1	-5% and -7.35%	-24.9% and -26.3%	-18.4% and 4.85%	5.9% and 0.6%	-4.65% and -2%	-5.5% and 1.3%
O=C1CC(c2ccccc2)n2cccc21 (stereo not given)	8.1%	2.2%	4.85%	24.8%	-8.95%	-27.8%
O=c1cc(O)c2ccccc2o1	26.1%	-1.55%	-4.1%	15.6%	-10.2%	14.3%
CSC(SC)=C1C(=O)NC(=O)NC1=O	-11.8%	1.65%	1.7%	10.2%	-10.1%	-16.4%
NC(=NC(c1ccccc1)c1ccccc1)N[N+](=O)[O-]	-4.1%	5.3%	-12.6%	2.95%	7.45%	-17.9%
O=S1(N2CC2)=NP(N2CC2)(N2CC2)=NP(N2CC2)(N2CC2)=N1 (stereo not given)	-20.9%	-22.5%	-16.8%	11.2%	-33%	-67.1%
CCn1nnnc1N	3.35%	15.9%	11.1%	16.4%	17.8%	14%
[Fe+5].[O-][Cl+3]([O-])([O-])O.[O-]c1ccccc1C=NCCN1CC1.[O-]c1ccccc1C=NCCN1CC1	1.8%	16%	30.1%	0.3%	37%	22.2%
CCCC[P+](C#Cc1ccccc1)(CCCC)CCCC	8.65%	3.5%	9.5%	3.75%	-3.2%	2%
CCN(CCCl)c1cc(C(=O)NCCCN(C)CCCNC(=O)c2cc(N(CC)CCCl)c([N+](=O)[O-])cc2[N+](=O)[O-])c([N+](=O)[O-])cc1[N+](=O)[O-]	-4.75%	-2.9%	-17%	-4.05%	-2.2%	-9%
CC(C)(C)C1=C(Br)C(OC(=O)C(F)(F)F)(C(C)(C)C)OP1(=O)c1ccccc1 (stereo not given)	1.55%	12.2%	-22.9%	30.9%	-10.3%	-7.2%
CCOP(=O)(OCC)c1cc2cc(O)ccc2oc1=O	-40%	-26%	-32.2%	2.75%	-8.75%	-50.7%
COP(=O)(OC)C1(C(C)(C)C)CO1 (stereo not given)	-1.75%	-4.9%	0.65%	-23.1%	-11.6%	0.5%
CCN1CCC2(CC1)COCc1ccccc12	18.3%	7.8%	16.4%	4.15%	3.15%	29.6%
